“And” between values parts separate entries of the source, which are not always exact repeats. Identical values can stand only once. Results filed as inconclusive are left out. The source made the active and inactive calls. Unless noted, the call rests on the fitted dose curve; in most records, active means well fitted curve in the direction sought with a large enough effect; inconclusive means small, poorly fitted or top-dose-only effect, or another doubt; inactive means no such curve, though single readings can be large; an effect the other way counts as inactive or inconclusive.
Tests used:
[1] = Cell Viability - BJ (AID 421; calls by dose curve;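 further: potency means the concentration at half of the fitted maximal effect; cells exposed to compound for 40 hours at 37 °C before readout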); details: BJ fibroblast viability, qHTS
Summary of the method: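 Luminescent ATP signal (CellTiter-Glo, 20 min at room temperature) served as the read-out of viable BJ cells after 40 hours of compound treatment. Responses were scaled between DMSO and 100 uM tamoxifen, and AC50 values were obtained by Hill modeling.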

[2] = Cell Viability - Jurkat (AID 426;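 active means dose-dependent loss of cell ATP signal giving a full or clear fitted curve, ranked by lower potency value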; further: potency means the concentration at half of the fitted maximal effect); details: qHTS
Summary of the method: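 Seed 5000 Jurkat E6-1 cells/well; add compound; incubate 40 hr at 37 °C; add CellTiter-Glo; wait 20 min at room temperature; read luminescence. Fit concentration-response with Hill equation for AC50.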

[3] = Cell Viability - Hek293 (AID 427;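 active means compounds whose dose-response curve shows a full or clear partial loss of cell viability, called from curve shape rather than a numeric limit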;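 further: potency means the concentration at half of the fitted maximal effect; cells exposed to compound for 40 hours at 37 °C before reading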); details: qHTS
Summary of the method: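 Luminescent ATP read-out (CellTiter-Glo, 20 min RT) after 40 hr compound exposure at 37 °C in complete medium. Signal normalized to DMSO (basal) and 100 uM tamoxifen (100% inhibition); concentration-response fitted with the standard Hill equation to give AC50.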

[4] = Cell Viability - HepG2 (AID 433; calls by dose curve;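 further: potency means the concentration at half of the fitted maximal effect; potency for ATP loss meaning cytotoxicity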); details: qHTS
Summary of the method: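 In this qHTS format, a 40 h, 37 °C compound incubation of HepG2 cells in complete medium precedes a 20 min CellTiter-Glo step at room temperature. Tamoxifen and doxorubicin serve as positive controls; Hill-equation fits yield AC50.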

[5] = Cell Viability - MRC5 (AID 434; calls by dose curve;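 further: potency means the concentration at half of the fitted maximal effect; potency reflects cytotoxicity seen as loss of intracellular ATP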); details: MRC5 lung fibroblast viability, qHTS
Summary of the method: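 qHTS cytotoxicity in human lung fibroblast MRC5 cells; 40 hr treatment, 37 °C; cellular ATP by luciferase luminescence; DMSO = 0%, 100 uM tamoxifen = 100% inhibition; Hill-fit AC50.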

[6] = Cell Viability - SK-N-SH (AID 435; calls by dose curve;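 further: potency means the concentration at half of the fitted maximal effect; compound exposure lasted 40 h at 37 °C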); details: SK-N-SH neuroblastoma cell viability qHTS
Summary of the method: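 Human neuroblastoma line, 40 h exposure at 37 °C, ATP quantified via luciferase luminescence; DMSO and 100 uM tamoxifen define 0 and 100% inhibition for AC50 fitting.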

[7] = biological target: Mitogen-activated protein kinase 10 (Mus musculus) (UniProt Q61831); assay: JNK3 AlphaScreen Assay (AID 530; active means well fitted curve in either direction with a large enough effect, not every such curve was filed as active;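 further: kinase came from lysate of stimulated human HepG2 cells; signal reports phosphorylation of biotinylated GST-cJun 1-79 at Ser73 with 10 µM ATP; on the % scale 0 is the no-effect control and ±100 the full control effect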)
Summary of the method: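 Room-temperature AlphaScreen kinase assay; pre-activated HepG2 lysate as JNK3 source, biotin-GST-cJun(1-79) substrate, 10 uM ATP, compound 15 min preincubation.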

[8] = Cell Viability - N2a (AID 540);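 further: plate controls were DMSO alone for no effect and tamoxifen control for full effect; nearly all actives have a fitted effect of over 45% in size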
Summary of the method: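 First, 1500 N2a cells per well incubate 5 hr at 37 °C; next, compounds are added and incubated 40 hr at 37 °C; finally CellTiter-Glo is added and luminescence read after 20 min, with AC50 derived by Hill modeling.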

[9] = Cell Viability - NIH 3T3 (AID 541);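 further: plate controls were DMSO alone for no effect and tamoxifen positive control for full effect; nearly all actives have a fitted effect of over 25% in size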
Summary of the method: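 AC50 values reflect concentration-dependent loss of intracellular ATP in NIH 3T3 cells after 40 hr treatment in complete culture medium, quantified by luciferase-based luminescence.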

[10] = Cell Viability - HUV-EC-C (AID 542); further: on the % scale 0 is the no-effect control and ±100 the full control effect; nearly all actives have a fitted effect of over 35% in size
Summary of the method: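 Decrease in cellular ATP, quantified by luciferase luminescence, reflects toxicity in normal human vascular endothelial HUV-EC-C cells given compound for 40 hr in complete culture medium. Values are AC50s from concentration-response curves.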

[11] = Cell Viability - H-4-II-E (AID 543); further: on the % scale 0 is the no-effect control and ±100 the full control effect; nearly all actives have a fitted effect of over 35% in size
Summary of the method: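 Here, cytotoxicity is measured in the rat hepatoma line H-4-II-E as loss of intracellular ATP after 40 hr compound treatment, detected by luciferase luminescence.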

[12] = Cell Viability - SH-SY5Y (AID 544); details: SH-SY5Y neuroblastoma cell viability; at 92.2 µM (top of the series);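 further: 0% = DMSO alone and -100% = 100 µM tamoxifen; nearly all actives have a fitted effect of over 55% in size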
Summary of the method: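 Cytotoxicity is scored as a concentration-dependent fall in intracellular ATP in human SH-SY5Y cells treated 40 hr in complete culture medium. Potency is expressed as AC50 from a Hill equation fit.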

[13] = Cell Viability - Renal Proximal Tubule (AID 545);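 further: 0% = DMSO only and -100% = 100 µM tamoxifen; nearly all actives have a fitted effect of over 40% in size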
Summary of the method: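 In this qHTS format, normal rat kidney-derived proximal tubule cells in complete culture medium receive compound titrations, then sit 40 hours at 37 °C before luciferase-based ATP quantitation; potency is reported as AC50 from concentration-response curves.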

[14] = AP1 Signaling Pathway (AID 357; active means well fitted curve in either direction with a large enough effect, not every such curve was filed as active;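 further: ME-180 reporter cells stimulated with EGF at its EC50 level; on the % scale 0 is the no-effect control and ±100 the full control effect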)
Summary of the method: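 Read-out was the 460nm/530nm emission ratio (excitation 405nm) after CCF4 loading for 2.5 hours at room temperature. Cells carried an AP-1-driven beta-lactamase reporter, were stimulated with EC50 EGF plus compound for 5 hours, and AC50 values came from titrations.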

[15] = NFAT Signaling Pathway (AID 444; active means well fitted curve in either direction with a large enough effect, not every such curve was filed as active;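 further: carbachol stimulus at about its EC50 of 1 µM final; on the % scale 0 is the no-effect control and ±100 the full control effect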); details: Jurkat NFAT-bla M1, carbachol, beta-lactamase ratio, 5 h; at 17.2 µM (top of the series) unless noted
Summary of the method: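 Read-out: CCF4 FRET ratio (460 nm/530 nm) after 1 h RT dye loading, used for %activity and AC50 from titration series. Cells: Jurkat NFAT-β-lactamase/M1 line, treated with compound plus 1 uM carbachol for 5 h, 37 °C.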

[16] = Stat Signaling Pathway (AID 446; active means well fitted curve in either direction with a large enough effect, not every such curve was filed as active;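 further: ME-180 cervical cancer cells given 40 pM IL-6 alongside compound; SIE-controlled beta-lactamase reporter measured as 460/530 nm FRET emission ratio; on the % scale 0 is the no-effect control and ±100 the full control effect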)
Summary of the method: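 ME-180 SIE-bla cells; overnight plating; cpd + IL-6 40 pM, 5 h, 37 C; LiveBLAzer 2.5 h RT; 460/530 nm emission ratio. Normalized to 300 pM IL-6 and 125 nM JAK inhibitor controls.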

[17] = biological target: Glucocorticoid receptor (Homo sapiens) (UniProt P04150); assay: GR-GFP Redistribution (AID 450;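 active means compounds whose dose series gives a full or clear partial fitted curve of increased nuclear translocation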; further: potency means the concentration at half of the fitted maximal effect); details: U2OS GR-GFP nuclear translocation, laser cytometry, 2 h
Chain of Glucocorticoid receptor (Homo sapiens) (P04150 whole entry, looked up, the tested form may be a part): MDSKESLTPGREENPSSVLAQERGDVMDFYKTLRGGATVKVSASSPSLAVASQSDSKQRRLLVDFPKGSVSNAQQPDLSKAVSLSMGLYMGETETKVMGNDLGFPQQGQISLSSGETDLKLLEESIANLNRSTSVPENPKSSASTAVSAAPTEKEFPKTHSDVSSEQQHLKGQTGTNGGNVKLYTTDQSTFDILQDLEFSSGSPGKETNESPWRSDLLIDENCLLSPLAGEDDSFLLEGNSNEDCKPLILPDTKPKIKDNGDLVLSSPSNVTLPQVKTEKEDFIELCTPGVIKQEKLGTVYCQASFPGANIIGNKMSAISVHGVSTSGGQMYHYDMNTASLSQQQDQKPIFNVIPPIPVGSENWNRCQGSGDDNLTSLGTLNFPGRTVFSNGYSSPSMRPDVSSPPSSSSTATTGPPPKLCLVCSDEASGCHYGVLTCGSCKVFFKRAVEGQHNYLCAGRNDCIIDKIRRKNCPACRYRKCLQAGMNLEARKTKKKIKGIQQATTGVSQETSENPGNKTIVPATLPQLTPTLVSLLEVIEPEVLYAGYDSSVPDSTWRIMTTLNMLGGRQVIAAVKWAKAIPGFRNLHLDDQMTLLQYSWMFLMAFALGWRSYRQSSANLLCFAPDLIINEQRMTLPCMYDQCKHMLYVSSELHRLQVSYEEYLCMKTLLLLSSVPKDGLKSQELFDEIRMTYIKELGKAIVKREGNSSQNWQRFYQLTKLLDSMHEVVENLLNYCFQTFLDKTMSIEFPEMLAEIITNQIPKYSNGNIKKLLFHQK

[18] = biological target: Glucocorticoid receptor (Homo sapiens) (UniProt P04150); assay: GR-EFC Redistribution (AID 451; calls by dose curve; further: potency means the concentration at half of the fitted maximal effect); details: CHO-K1 GR-EFC translocation, beta-gal luminescence, 2 h
Summary of the method: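 Translocation of GR-ED fusion to nuclear EA restores b-gal, read by luminescence after 1 h room-temperature detection. Engineered CHO-K1 biosensor cells, 1,000/well, exposed 2 h at 37 C to titrations up to 46 uM final.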

[19] = biological target: Cytochrome P450 1A2 (Homo sapiens) (UniProt P05177); assay: p450-cyp1a2 (AID 410; calls by dose curve;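 further: -100% = full effect of reference inhibitor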)
Chain of Cytochrome P450 1A2 (Homo sapiens) (P05177 whole entry, looked up): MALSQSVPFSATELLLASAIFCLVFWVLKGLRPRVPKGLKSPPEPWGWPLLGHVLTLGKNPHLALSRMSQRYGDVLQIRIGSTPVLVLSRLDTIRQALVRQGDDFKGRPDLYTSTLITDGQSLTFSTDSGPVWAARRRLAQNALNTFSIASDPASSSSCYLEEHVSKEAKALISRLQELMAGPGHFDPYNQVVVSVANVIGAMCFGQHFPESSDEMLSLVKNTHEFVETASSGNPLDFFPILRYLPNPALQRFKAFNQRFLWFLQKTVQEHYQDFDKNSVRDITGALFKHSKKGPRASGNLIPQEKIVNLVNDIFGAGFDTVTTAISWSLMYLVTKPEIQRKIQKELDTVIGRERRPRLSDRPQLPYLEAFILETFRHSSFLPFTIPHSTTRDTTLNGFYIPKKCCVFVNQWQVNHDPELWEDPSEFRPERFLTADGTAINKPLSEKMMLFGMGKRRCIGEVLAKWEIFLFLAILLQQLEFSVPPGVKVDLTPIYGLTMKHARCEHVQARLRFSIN
Summary of the method: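 Inhibition was calculated relative to 57 uM furafylline (full inhibition). The reaction used human CYP1A2 at 20nM with Luciferin-ME at its Km, 100uM, driven by an NADPH-regenerating system for 60 min at room temperature.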

CCCC(O)C(CC)CO (centres undefined)
inactive: Potency [1] > 92 µM | Potency [2] > 92 µM | Potency [3] > 92 µM | Potency [4] > 92 µM | Potency [5] > 92 µM | Potency [6] > 92 µM | outcome [7] | outcome [8] | outcome [9] | outcome [10] | outcome [11] | viability change, negative = cytotoxic [12] -7.87% | outcome [13]

NS(=O)(=O)c1cc2c(cc1C(F)(F)F)NCNS2(=O)=O
inactive: outcome [14] | activity change, negative = inhibition [15] -1.33% and 8.85% | outcome [16] | Potency [17] > 20.6 µM | Potency [18] > 20.6 µM | outcome [7]

CCN(CC)C(=O)c1cccc(C)c1
inactive: Potency [1] > 92 µM | Potency [2] > 92 µM | Potency [3] > 92 µM | Potency [4] > 92 µM | Potency [5] > 92 µM | Potency [6] > 92 µM | outcome [8] | outcome [10] | outcome [11] | viability change, negative = cytotoxic [12] -22.4% | outcome [13]

C=CCNC(N)=S
inactive: Potency [1] > 92 µM | Potency [2] > 92 µM | Potency [3] > 92 µM | Potency [4] > 92 µM | Potency [5] > 92 µM | Potency [6] > 92 µM | outcome [7] | outcome [8] | outcome [9] | outcome [10] | outcome [11] | viability change, negative = cytotoxic [12] -6.07% | outcome [13]

CC(C)(C)C(=O)OCOC(=O)[C@@H]1N2C(=O)[C@@H](NC(=O)[C@H](N)c3ccccc3)[C@H]2SC1(C)C
inactive: Potency [19] | outcome [16]

FC(F)(F)C(Cl)Br (centres undefined)
inactive: Potency [1] > 92 µM | Potency [2] > 92 µM | Potency [3] > 92 µM | Potency [4] > 92 µM | Potency [5] > 92 µM | Potency [6] > 92 µM | outcome [8] | outcome [9] | outcome [10] | outcome [11] | viability change, negative = cytotoxic [12] -0.71% | outcome [13]

CC(=O)Nc1cccc(O)c1
inactive: Potency [1] > 92 µM | Potency [2] > 92 µM | Potency [3] > 92 µM | Potency [4] > 92 µM | Potency [5] > 92 µM | Potency [6] > 92 µM | outcome [7] | outcome [8] | outcome [9] | outcome [10] | outcome [11] | viability change, negative = cytotoxic [12] 15.1% | outcome [13]

C[C@@H](N)C(=O)O
inactive: Potency [17] > 46 µM | Potency [18] > 46 µM

NC(N)=NCCN1CCCCCCC1
inactive: outcome [14] | activity change, negative = inhibition [15] -13.3% | outcome [16] | Potency [17] > 20.6 µM | Potency [18] > 20.6 µM | outcome [7]

CC(=O)OCC(COC(C)=O)OC(C)=O
inactive: Potency [1] > 92 µM | Potency [2] > 92 µM | Potency [3] > 92 µM | Potency [4] > 92 µM | Potency [5] > 92 µM | Potency [6] > 92 µM | outcome [8] | outcome [9] | outcome [10] | outcome [11] | viability change, negative = cytotoxic [12] 13.4% | outcome [13]

CC(=O)[C@@]1(O)CC[C@H]2[C@@H]3C[C@H](C)C4=CC(=O)C=C[C@]4(C)[C@@]3(F)[C@@H](O)C[C@@]21C
inactive: outcome [14] | activity change, negative = inhibition [15] 9.08% | outcome [16] | Potency [17] > 20.6 µM

O=C1c2cccc(O)c2C(=O)c2c(O)cccc21
inactive: Potency [1] > 92 µM | Potency [3] > 92 µM | Potency [4] > 92 µM | Potency [5] > 92 µM | outcome [8] | outcome [10] | outcome [11] | outcome [13]

C[N+](C)(C)CC[N+]1(C)Cc2c(Cl)c(Cl)c(Cl)c(Cl)c2C1
inactive: Potency [19] | Potency [17] > 46 µM | Potency [18] > 46 µM

O=C1c2ccccc2S(=O)(=O)N1CCCCN1CCN(c2ncccn2)CC1
inactive: Potency [17] > 46 µM | Potency [18] > 46 µM

CC(=O)Nc1ccc(C(=O)O)cc1
inactive: Potency [1] > 92 µM | Potency [2] > 92 µM | Potency [3] > 92 µM | Potency [4] > 92 µM | Potency [5] > 92 µM | Potency [6] > 92 µM | outcome [8] | outcome [9] | outcome [10] | outcome [11] | viability change, negative = cytotoxic [12] -7.67% | outcome [13]

From PubChem BioAssay (NCATS)
